According to PubChem BioAssay (NCATS):
Where “and” joins values, the source holds several entries; their conditions need not be identical. Identical values can stand only once. Inconclusive results are not listed. Calls of active or inactive are those of the source. Unless noted, the call rests on the fitted dose curve; in most records, active means well fitted curve in the direction sought with a large enough effect; inconclusive means small, poorly fitted or top-dose-only effect, or another doubt; inactive means no such curve, though single readings can be large; an effect the other way counts as inactive or inconclusive.

Columns and labels:
[1] = MultiTox-Fluor Cytotoxicity Assay - LYMP1-001 - Dead Cells (AID 946);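 further: 0% = DMSO and 100% = tetraoctylammonium bromide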
In short: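 LYMP1-001 lymphoblastoid cells (2500/well) treated 16 h at 37 C. Dead-cell protease cleavage of bis-AAF-R110 read at Ex/Em 485/520. Normalized to DMSO and 15 uM tetraoctylammonium bromide; AC50 from Hill fits.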

[2] = MultiTox-Fluor Cytotoxicity Assay - LYMP1-002 - Live Cells (AID 955); further: on the % scale 0 is the no-effect control and ±100 the full control effect
In short: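 Read-out is live-cell protease activity (cell-permeant GF-AFC substrate, fluorescence Ex/Em=405/510), where a decrease indicates acute toxicity. Human lymphoblastoid cells were treated 16 hours at 37 C in a concentration series, and AC50 values came from standard Hill modelling.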

[3] = MultiTox-Fluor Cytotoxicity Assay - LYMP1-003 - Dead Cells (AID 961);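 further: 0% = DMSO and 100% = tetraoctylammonium bromide; nearly all actives have a fitted effect of over 70% in size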
In short: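 LYMP1-003 human lymphoblastoid cells (2500/well) exposed to compound 16 h at 37 C in complete medium; dead-cell protease read with bis-AAF-R110 fluorescence (Ex/Em 485/520) after 60 min at room temperature. Normalized to DMSO and 15 uM tetraoctylammonium bromide; AC50 from Hill fit.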

[4] = MultiTox-Fluor Cytotoxicity Assay - LYMP1-003 - Live Cells (AID 962);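 further: 0% = DMSO only and full loss = 92 µM tetraoctylammonium bromide; cytotoxic hits lower the live-cell protease signal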
In short: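 qHTS, 1536-well; 2500 cells/well LYMP1-003; 5 hr 37 C settle; cpd 16 hr 37 C; MultiTox-Fluor reagent 60 min RT; live-cell protease fluor. 405/510; Hill-fit AC50; tetraoctylammonium bromide pos. ctrl.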

[5] = Cell Viability - LYMP1-003 - Assay at 40 hr (AID 964); further: series mostly up to about 92 µM; on the % scale 0 is the no-effect control and ±100 the full control effect; nearly all actives have a fitted effect of over 60% in size
In short: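 Cells were seeded at 2500 per well and incubated 5 hr at 37 C. Compounds were added across a concentration series and left 40 hr at 37 C. CellTiter-Glo was added for 30 min at room temperature before luminescence reading.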

[6] = Cell Viability - LYMP2-011 (AID 969);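 further: 0% = DMSO only and full inhibition = 92 µM tetraoctylammonium bromide; nearly all actives have a fitted effect of over 60% in size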
In short: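 2500 cells/well, 5 hr 37 C; compound added, 24 hr 37 C; CellTiter-Glo 30 min RT; luminescence. qHTS concentration-response, Hill-equation AC50. Tetraoctylammonium bromide positive control.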

[7] = Cell Viability - LYMP2-013 (AID 970);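 further: series mostly up to about 92 µM; 0% = DMSO only and full inhibition = tetraoctylammonium bromide control; nearly all actives have a fitted effect of over 55% in size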
In short: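 qHTS; 2500 lymphoblastoid cells/well; 5 hr 37 C settle; cpd 24 hr 37 C; CellTiter-Glo, 30 min RT; luminescence. AC50 = Hill fit.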

[8] = Cell Viability - LYMP2-017 (AID 972); further: series mostly up to about 92 µM; on the % scale 0 is the no-effect control and ±100 the full control effect; nearly all actives have a fitted effect of over 55% in size
In short: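 2500 cells/well, 5 h 37 C; cpd 24 h 37 C in complete medium; CellTiter-Glo, 30 min RT; luminescence (ATP). AC50 via Hill fit, qHTS.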

[9] = Cell Viability - LYMP2-002 (AID 977);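 further: series mostly up to about 92 µM; compound exposure lasted 24 h at 37 °C; plate controls were DMSO only for no effect and 92 µM tetraoctylammonium bromide for full effect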
In short: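 Human lymphoblastoid LYMP2-002 cells, 2500 per well, exposed to compounds for 24 h at 37 C in complete medium; viability read as intracellular ATP by CellTiter-Glo luminescence, AC50 from Hill fits.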

[10] = Cell Viability - LYMP2-006 (AID 978); further: series mostly up to about 92 µM; on the % scale 0 is the no-effect control and ±100 the full control effect; nearly all actives have a fitted effect of over 60% in size
In short: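 Human lymphoblastoid cells, 2500 per well, were preincubated 5 hr at 37 C, then exposed to compounds for 24 hr at 37 C in complete medium. Viability was read as intracellular ATP by CellTiter-Glo luminescence; AC50 from Hill-equation fits of qHTS concentration-response data.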

[11] = Cell Viability - LYMP2-007 (AID 979);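 further: cells exposed to compound for 24 h before reading; 0% = DMSO only and the negative end = 92 µM tetraoctylammonium bromide; nearly all actives have a fitted effect of over 60% in size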
In short: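 Luminescent ATP signal (CellTiter-Glo) serves as the viability read-out after 24 hr compound treatment of lymphoblastoid cells in complete medium at 37 C. Concentration-response data were fitted to the Hill equation to give AC50 values.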

[12] = Cell Viability - LYMP2-010 (AID 981); further: on the % scale 0 is the no-effect control and ±100 the full control effect; nearly all actives have a fitted effect of over 55% in size
In short: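 Luminescent ATP signal (CellTiter-Glo) served as the viability read-out. Cells of the human lymphoblastoid line were treated with compound over a concentration range for 24 hours at 37 C, and AC50 values came from Hill-equation modeling.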

[13] = Cell Viability - LYMP2-012 (AID 982);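 further: cellular ATP by luciferase luminescence where a drop means cytotoxicity; cells exposed to compound for one day before reading; 0% = DMSO only and full loss = 92 µM tetraoctylammonium bromide; nearly all actives have a fitted effect of over 55% in size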
[14] = Cell Viability - LYMP2-016 (AID 984)
In short: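 Human lymphoblastoid cells (LYMP2-016), 2500/well in complete medium, preincubated 5 hr at 37 C, then compound-treated 24 hr at 37 C. Intracellular ATP read by CellTiter-Glo luminescence after 30 min at room temperature; AC50 from Hill-equation concentration-response fits.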

[15] = Cell Viability - LYMP2-018 (AID 985);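 further: compound exposure lasted 24 hr at 37 °C; plate controls were DMSO only for no effect and tetraoctylammonium bromide at 92 µM for full effect; nearly all actives have a fitted effect of over 50% in size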
In short: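 Luminescent ATP signal (CellTiter-Glo, read after 30 min at room temperature) reports viable cells after 24 hr compound treatment at 37 C. Concentration-response data were fitted to the standard Hill equation for AC50.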

[16] = Cell Viability - LYMP2-020 (AID 986)
In short: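 Luminescent ATP signal (CellTiter-Glo, 30 min at room temperature) is the read-out after 24 h compound treatment of lymphoblastoid cells at 37 C. AC50 values come from Hill-equation fits across concentrations.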

[17] = Cell Viability - LYMP2-022 (AID 987)
In short: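 qHTS: human lymphoblastoid cells 2500/well; 5 hr 37 C; cpd added; 24 hr 37 C; CellTiter-Glo, 30 min RT; luminescence. AC50 via Hill fit; tetraoctylammonium bromide positive ctrl.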

[18] = Cell Viability - LYMP2-024 (AID 988)
In short: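 Steps: seed 2500 cells/well, 5 hr 37 C; add compound, 24 hr 37 C; add CellTiter-Glo, 30 min room temperature; read luminescence. AC50 derived by Hill modelling of concentration-dependent ATP loss.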

[19] = qHTS assay for small molecule agonists of the antioxidant response element (ARE) signaling pathway measured by Nrf2-dependant transcriptional activity - cell viability counter screen (AID 720653; active means well fitted curve in the direction sought with a large enough effect in the repeat runs; an effect the other way counts as inactive or inconclusive; further: on the % scale 0 is the no-effect control and ±100 the full control effect); details: ARE-bla HepG2 viability, CellTiter-Glo ATP luminescence, 16 h; max response: stronger effect = lower value
In short: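 ARE-bla HepG2 cells treated with compounds for 16 h at 37C; this counter screen measures viability as intracellular ATP by CellTiter-Glo luminescence after 30 min at room temperature.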

[20] = qHTS assay for cell viability of HEK293 cells (AID 743288); details: ATP luminescence (CellTiter-Glo), 18 h; max response: stronger effect = lower value; further: on the % scale 0 is the no-effect control and ±100 the full control effect; nearly all actives have a fitted effect of over 50% in size
In short: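 Parental HEK293 cells were seeded at 2,000 cells/well, rested at least 5 h at 37 C, then exposed to compounds in DMSO for 18 h at 37 C. Viability was read as ATP-dependent luciferase luminescence after 30 min at room temperature.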

CCCN(CCC)C(=O)SCC
inactive: Potency [1] | Potency [2] | Potency [3] | Potency [4] | Potency [5] | Potency [6] | Potency [7] | Potency [8] | Potency [9] | Potency [10] | Potency [11] | Potency [12] | Potency [13] | Potency [14] | Potency [15] | Potency [16] | Potency [17] | Potency [18] | max response [19] -4.11% and 2.96% | max response [20] -7.69% and -8.5%

Nc1ccc(S(=O)(=O)O)cc1
inactive: Potency [1] | Potency [2] | Potency [3] | Potency [4] | Potency [5] | Potency [6] | Potency [7] | Potency [8] | Potency [9] | Potency [10] | Potency [11] | Potency [12] | Potency [13] | Potency [14] | Potency [15] | Potency [16] | Potency [17] | Potency [18] | max response [19] 0.96% and 3.16% | max response [20] -3.43% and 3.86%

CCO[Si](CCCN)(OCC)OCC
inactive: Potency [1] | Potency [2] | Potency [3] | Potency [4] | Potency [5] | Potency [6] | Potency [7] | Potency [8] | Potency [9] | Potency [10] | Potency [11] | Potency [12] | Potency [13] | Potency [14] | Potency [15] | Potency [16] | Potency [17] | Potency [18] | max response [19] -1.9% and -14% | max response [20] -4.38% and -9.06%

COCC(=O)O
inactive: Potency [1] | Potency [2] | Potency [3] | Potency [4] | Potency [5] | Potency [6] | Potency [7] | Potency [8] | Potency [9] | Potency [10] | Potency [11] | Potency [12] | Potency [13] | Potency [14] | Potency [15] | Potency [16] | Potency [17] | Potency [18] | max response [19] 8.69% and 6.89% | max response [20] -1.06% and 2.91%

CC1(C)S[C@@H]2[C@H](NC(=O)COc3ccccc3)C(=O)N2[C@H]1C(=O)O
inactive: max response [19] -8.85% | max response [20] -6.9%

Cc1ccc([N+](=O)[O-])cc1N
inactive: Potency [1] | Potency [2] | Potency [3] | Potency [4] | Potency [5] | Potency [6] | Potency [7] | Potency [8] | Potency [9] | Potency [10] | Potency [11] | Potency [12] | Potency [13] | Potency [14] | Potency [15] | Potency [16] | Potency [17] | Potency [18] | max response [19] -2.84% and 7.73% | max response [20] -2.6% and -12%

COC(=O)c1ccc(C=O)cc1
inactive: Potency [1] | Potency [2] | Potency [3] | Potency [4] | Potency [5] | Potency [6] | Potency [7] | Potency [8] | Potency [9] | Potency [10] | Potency [11] | Potency [12] | Potency [13] | Potency [14] | Potency [15] | Potency [16] | Potency [17] | Potency [18] | max response [19] -1.73% and -0.32% | max response [20] -15.6% and -6.77%

Nc1ccc(Cl)cc1Cl
inactive: Potency [1] | Potency [2] | Potency [3] | Potency [4] | Potency [5] | Potency [6] | Potency [7] | Potency [8] | Potency [9] | Potency [10] | Potency [11] | Potency [12] | Potency [13] | Potency [14] | Potency [15] | Potency [16] | Potency [17] | Potency [18] | max response [19] -3.23% and 2.15% | max response [20] 1.15% and -5.99%

O=[N+]([O-])c1cccc(Cl)c1Cl
inactive: Potency [1] | Potency [2] | Potency [3] | Potency [4] | Potency [5] | Potency [6] | Potency [7] | Potency [8] | Potency [9] | Potency [10] | Potency [11] | Potency [12] | Potency [13] | Potency [14] | Potency [15] | Potency [16] | Potency [17] | Potency [18] | max response [19] 3.32% and 9.85% | max response [20] -3.06% and -4.76%

CC(=O)OC/C=C(\C)CCC=C(C)C
inactive: Potency [1] | Potency [2] | Potency [3] | Potency [4] | Potency [5] | Potency [6] | Potency [7] | Potency [8] | Potency [9] | Potency [10] | Potency [11] | Potency [12] | Potency [13] | Potency [14] | Potency [15] | Potency [16] | Potency [17] | Potency [18] | max response [19] -2.65% and 12.5% | max response [20] -10.3% and 5.2%

Clc1cc(Cl)c(Cl)c(Cl)c1Cl
inactive: Potency [1] | Potency [2] | Potency [3] | Potency [4] | Potency [5] | Potency [6] | Potency [7] | Potency [8] | Potency [9] | Potency [10] | Potency [11] | Potency [12] | Potency [13] | Potency [14] | Potency [15] | Potency [16] | Potency [17] | Potency [18] | max response [19] -0.0319% and -1.01% | max response [20] -16.4% and -15.3%
